From ChEMBL document CHEMBL2218924, “A broad activity screen in support of a chemogenomic map for kinase signalling research and drug discovery” (Biochem J, 2013)

These molecules were tested against T1, Tyrosine-protein kinase JAK3 (Homo sapiens) (UniProt P52333). Settings: at 1 µM.
T1 sequence (whole entry): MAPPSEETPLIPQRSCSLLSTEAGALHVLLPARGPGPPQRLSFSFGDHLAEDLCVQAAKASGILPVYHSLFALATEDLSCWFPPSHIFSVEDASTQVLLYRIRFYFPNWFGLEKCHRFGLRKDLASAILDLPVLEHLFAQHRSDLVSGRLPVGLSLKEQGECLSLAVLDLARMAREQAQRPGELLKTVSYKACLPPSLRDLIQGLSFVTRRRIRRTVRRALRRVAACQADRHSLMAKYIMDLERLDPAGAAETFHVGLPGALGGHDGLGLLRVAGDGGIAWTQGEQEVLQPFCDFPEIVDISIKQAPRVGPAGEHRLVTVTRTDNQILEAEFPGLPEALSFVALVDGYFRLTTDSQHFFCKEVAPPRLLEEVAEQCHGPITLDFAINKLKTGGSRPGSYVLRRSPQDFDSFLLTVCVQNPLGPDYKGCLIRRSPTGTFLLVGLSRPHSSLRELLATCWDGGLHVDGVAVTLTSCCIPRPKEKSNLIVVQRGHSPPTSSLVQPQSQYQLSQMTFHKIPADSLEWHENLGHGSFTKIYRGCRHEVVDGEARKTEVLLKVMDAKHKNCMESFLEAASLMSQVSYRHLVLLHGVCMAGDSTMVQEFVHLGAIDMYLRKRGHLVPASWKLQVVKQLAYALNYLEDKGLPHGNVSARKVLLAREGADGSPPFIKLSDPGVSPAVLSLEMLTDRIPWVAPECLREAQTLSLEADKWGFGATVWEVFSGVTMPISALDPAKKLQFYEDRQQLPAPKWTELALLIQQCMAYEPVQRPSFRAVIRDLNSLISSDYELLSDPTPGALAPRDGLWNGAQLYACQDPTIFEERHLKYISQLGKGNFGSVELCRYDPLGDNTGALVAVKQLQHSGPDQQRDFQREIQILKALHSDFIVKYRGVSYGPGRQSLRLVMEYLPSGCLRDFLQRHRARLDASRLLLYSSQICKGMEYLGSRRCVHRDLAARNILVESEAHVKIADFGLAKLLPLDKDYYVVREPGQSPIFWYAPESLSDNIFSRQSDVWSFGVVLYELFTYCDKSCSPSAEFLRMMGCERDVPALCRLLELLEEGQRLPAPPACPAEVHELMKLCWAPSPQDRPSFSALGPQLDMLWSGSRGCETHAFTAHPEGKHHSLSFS
Work on `Cn1cc(/C=C2\C(=O)Nc3ccc(S(N)(=O)=O)cc32)c2ccccc21` yielded a residual activity of 45%. Work on `COc1cc2ncnc(Nc3ccc(Oc4ccccc4)cc3)c2cc1OC` yielded a residual activity of 93%. `O=c1cc(-c2cccc3c2Sc2ccccc2S3)oc(N2CCOCC2)c1` gave a residual activity of 114%. `Oc1ccc(-c2nc(-c3ccc(F)cc3)c(-c3ccncc3)[nH]2)cc1` showed a residual activity of 108%. `O=C1c2ccccc2-[n+]2ccc3c([nH]c4ccccc43)c21` gave a residual activity of 109%. `Nc1nc(Nc2ccc(S(N)(=O)=O)cc2)nn1C(=S)Nc1c(F)cccc1F` showed a residual activity of 0%. Work on `N#C/C(=C(\N)Sc1ccc(N)cc1)c1ccccc1C(F)(F)F` yielded a residual activity of 101%. For `CC(=O)c1ccc(N2CCOCC2)cc1O`, the residual activity was 102%. Work on `CO[C@@H]1[C@H](N(C)C(=O)c2ccccc2)C[C@H]2O[C@]1(C)n1c3ccccc3c3c4c(c5c6ccccc6n2c5c31)C(=O)NC4` yielded a residual activity of 1%. Molecule `O=C(Nc1cccc(Nc2nccc(Nc3cccc(C(F)(F)F)c3)n2)c1)C1CC1` has a residual activity of 76%. Work on `N#Cc1cnc2cnc(NCc3cccnc3)cc2c1Nc1ccc(F)c(Cl)c1` yielded a residual activity of 82%. Molecule `CC(=O)O/N=C1\C(=C2\C(=O)Nc3cc(Br)ccc32)Nc2ccccc21` has a residual activity of 75%. For `Cn1cnc2cc3c(Nc4cccc(Br)c4)ncnc3cc21`, the residual activity was 102%. `CCC(=O)Nc1ccc2ncnc(Nc3cccc(Br)c3)c2c1` was tested, and the residual activity was 99%. In the case of `O=c1c2ccccc2[nH]c(=S)n1CCN1CCC(=C(c2ccc(F)cc2)c2ccc(F)cc2)CC1`, the residual activity is reported as 97%. `CC[n+]1c(/C=C/N(C)c2ccccc2)n(-c2ccccc2)c2ccc(-c3nc4ccccc4s3)cc21` showed a residual activity of 118%. `O=Nc1c(-c2c(O)[nH]c3ccccc23)[nH]c2ccccc12` was tested, and the residual activity was 21%. Work on `CC#CC(=O)Nc1cc2c(Nc3ccc(F)c(Cl)c3)ncnc2cn1` yielded a residual activity of 51%. With `O=[N+]([O-])c1ccc(-c2nc(-c3ccc(F)cc3)c(-c3ccncc3)[nH]2)cc1` the residual activity was 118%. For `Cc1cc2ncc(-c3ccccc3)nc2cc1C`, the residual activity was 98%. Molecule `COc1cc2ncnc(Nc3ccc(NC(=O)c4ccccc4)cc3)c2cc1OC` has a residual activity of 102%. Work on `O=C(O)c1ccc2c3c1cccc3c(=O)n1c3ccccc3nc21` yielded a residual activity of 46%. Molecule `CCN(CC)C(=O)c1ccc(Nc2nc(OCC3CCCCC3)c3nc[nH]c3n2)cc1` has a residual activity of 7%. In the case of `O=C1Nc2ccc(Br)cc2/C1=C\c1cc2c([nH]1)CCCC2`, the residual activity is reported as 108%. In the case of `Cc1cc(Nc2nc(-c3ccccc3)nc3ccccc23)n[nH]1`, the residual activity is reported as 41%. `c1ccc(-c2n[nH]c3c2oc2ccccc23)cc1` gave a residual activity of 92%. `Oc1ccc(Nc2nc(-c3ccc(Cl)cc3)cs2)cc1` showed a residual activity of 95%. `Cc1cncc2cccc(S(=O)(=O)N3CCCN(C(=O)CN)C[C@H]3C)c12` showed a residual activity of 92%. With `COc1cc2ncc(-c3ccccc3)nc2cc1OC` the residual activity was 92%. With `c1ccc2c(-c3ccncc3)c[nH]c2c1` the residual activity was 103%.

Each molecule was assayed against T1, Tyrosine-protein kinase JAK3 (Homo sapiens). Settings: at 10 µM.
`Cn1cc(/C=C2\C(=O)Nc3ccc(S(N)(=O)=O)cc32)c2ccccc21` was tested, and the residual activity was 11%. With `COc1cc2ncnc(Nc3ccc(Oc4ccccc4)cc3)c2cc1OC` the residual activity was 113%. In the case of `O=c1cc(-c2cccc3c2Sc2ccccc2S3)oc(N2CCOCC2)c1`, the residual activity is reported as 113%. Molecule `Oc1ccc(-c2nc(-c3ccc(F)cc3)c(-c3ccncc3)[nH]2)cc1` has a residual activity of 93%. Molecule `Nc1nc(Nc2ccc(S(N)(=O)=O)cc2)nn1C(=S)Nc1c(F)cccc1F` has a residual activity of 2%. `N#C/C(=C(\N)Sc1ccc(N)cc1)c1ccccc1C(F)(F)F` was tested, and the residual activity was 101%. With `CC(=O)c1ccc(N2CCOCC2)cc1O` the residual activity was 105%. In the case of `CO[C@@H]1[C@H](N(C)C(=O)c2ccccc2)C[C@H]2O[C@]1(C)n1c3ccccc3c3c4c(c5c6ccccc6n2c5c31)C(=O)NC4`, the residual activity is reported as 1%. `O=C(Nc1cccc(Nc2nccc(Nc3cccc(C(F)(F)F)c3)n2)c1)C1CC1` gave a residual activity of 23%. `N#Cc1cnc2cnc(NCc3cccnc3)cc2c1Nc1ccc(F)c(Cl)c1` was tested, and the residual activity was 81%. `CC(=O)O/N=C1\C(=C2\C(=O)Nc3cc(Br)ccc32)Nc2ccccc21` showed a residual activity of 26%. With `Cn1cnc2cc3c(Nc4cccc(Br)c4)ncnc3cc21` the residual activity was 108%. `CCC(=O)Nc1ccc2ncnc(Nc3cccc(Br)c3)c2c1` showed a residual activity of 100%. Molecule `O=c1c2ccccc2[nH]c(=S)n1CCN1CCC(=C(c2ccc(F)cc2)c2ccc(F)cc2)CC1` has a residual activity of 101%. In the case of `CC[n+]1c(/C=C/N(C)c2ccccc2)n(-c2ccccc2)c2ccc(-c3nc4ccccc4s3)cc21`, the residual activity is reported as 149%. For `O=Nc1c(-c2c(O)[nH]c3ccccc23)[nH]c2ccccc12`, the residual activity was 2%. For `CC#CC(=O)Nc1cc2c(Nc3ccc(F)c(Cl)c3)ncnc2cn1`, the residual activity was 59%. In the case of `O=[N+]([O-])c1ccc(-c2nc(-c3ccc(F)cc3)c(-c3ccncc3)[nH]2)cc1`, the residual activity is reported as 108%. `Cc1cc2ncc(-c3ccccc3)nc2cc1C` gave a residual activity of 81%. `O=C(O)c1ccc2c3c1cccc3c(=O)n1c3ccccc3nc21` showed a residual activity of 9%. `CCN(CC)C(=O)c1ccc(Nc2nc(OCC3CCCCC3)c3nc[nH]c3n2)cc1` showed a residual activity of 1%. With `O=C1Nc2ccc(Br)cc2/C1=C\c1cc2c([nH]1)CCCC2` the residual activity was 101%. `N#CCCc1ccc2c(c1)-c1[nH]c3ccc([N+](=O)[O-])cc3c1CC(=O)N2` showed a residual activity of 66%. With `Cc1cc(Nc2nc(-c3ccccc3)nc3ccccc23)n[nH]1` the residual activity was 5%. `c1ccc(-c2n[nH]c3c2oc2ccccc23)cc1` showed a residual activity of 70%. `Oc1ccc(Nc2nc(-c3ccc(Cl)cc3)cs2)cc1` was tested, and the residual activity was 122%. `COc1cc2ncc(-c3ccccc3)nc2cc1OC` gave a residual activity of 58%.
